# Measurements as given in PubChem BioAssay (NCI).
# This is part of a sample that, as a whole, favours compounds with a hit. Of some 83,000 tested, about 20% had one in any assay.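 Each cell line was grown in a 96-well plate and treated with one concentration of compound for 48 hours. Values below 10 were considered active.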 Values without a mark were called inactive. Calls of active or inactive are those of the source.
# Test system: NCI-H522 lung
# Assay: NCI-60 one-dose screen, 48 h (100 = growth as untreated, 0 = no growth, -100 = all killed)
# Conditions: 10 µM unless noted
row,SMILES,growth
1,O=C1NC(=O)c2c1c1c3ccccc3ccc1c1[nH]c3ccc(Br)cc3c21,20.1%
2,Cc1ccc(-c2nc3nc(-c4ccccc4)nc(N4CCNCC4)c3o2)cc1,-79.2% (active)
3,CC(C)(C)n1cc(-c2ccnc(NCCNS(=O)(=O)c3cccc(F)c3)c2)c(-c2ccccc2)n1,79.8%
4,Cc1c(-n2nnc(-c3nc4ccccc4s3)c2N)c(=O)n(-c2ccccc2)n1C,90.6%

# Test system: A549/ATCC NSCLC
# Assay: as above
# Conditions: 10 µM unless noted
row,SMILES,growth
1,Cc1ccc(Cl)cc1Nc1nc(C(F)(F)F)ccc1C(=O)N/N=C/c1cccnc1,27.5%
2,Fc1ccc(-c2nn(-c3ccccc3)cc2-c2nc3ccccc3o2)cc1,55.3%
3,CCOC(=O)C(=Cc1cccc(Br)c1)C(=O)OCC,41.8%
4,COc1cccc(NC(=O)Cn2cc(CN3CCN(c4ccnc5cc(Cl)ccc45)CC3)nn2)c1,87.9%
5,CCOC(=O)c1cc2c(=O)oc3ccccc3c2oc1=O,105%
6,O=C(Nc1cc(Cl)ccc1O)c1ccc(Nc2ccnc(C(F)(F)F)c2)cc1,36.5%
7,C=C(C)[C@@H]1CC[C@]2(C(=O)O)CC[C@]3(C)[C@H](CC[C@@H]4[C@@]5(C)C[C@@H](Cc6cn(CCO[C@@H]7O[C@H](COC(C)=O)[C@H](OC(C)=O)[C@H](OC(C)=O)[C@H]7OC(C)=O)nn6)[C@H](O)C(C)(C)[C@@H]5CC[C@]43C)[C@@H]12,61.8%
8,CC(C)CCC[C@@H](C)[C@H]1CC[C@H]2[C@@H]3CC=C4C[C@@H](C(C(=O)O)C(=O)O)CC[C@]4(C)[C@H]3CC[C@]12C,-51.7% (active)
9,O=S(=O)(Nc1ccc(Cl)cc1)c1ccc(-c2cnc(C3CC3)o2)cc1,40.4%
10,C#CCOc1ccc2ncnc(Nc3ccc(NC(=O)CCl)cc3)c2c1,18.7%
11,CCOC(=O)C1=C(NC)OCC1=O,90.9%
12,COC(=O)c1c2c(c(C)[n+]([O-])c1C)C(=O)C=C(NCc1ccc(Br)cc1)C2=O,-28.2% (active)
13,CCN(CC)CCOc1ccc(-c2c(-c3ccccc3)c(=O)oc3ccccc23)cc1,92%
14,Nc1nc(=S)c2ncn(C3OC(COP(=O)(O)O)C(O)C3O)c2[nH]1 (configuration not stated),32.9%
15,COc1ccc(/C=N/NC(=O)CCN2c3ccccc3Sc3ccccc32)cc1,77.6%
16,c1cnc2[nH]cc(-c3csc(-c4cn(CCCN5CCOCC5)c5ccccc45)n3)c2c1,54.4%
17,S=C1CCSC(=S)N1CCCN1C(=S)CCSC1=S,97.7%
18,COc1ccc(C(=O)Nc2ncc(Cc3ccc(F)cc3)s2)cc1,23.3%
19,C=C1C(=O)O[C@H]2[C@H]1CC/C(COC(=O)NCc1cc[nH]c1)=C\CC[C@@]1(C)O[C@@H]21,86.7%
20,CN(C)CCCC1(c2ccc(F)cc2)OCc2cc(-c3cccc4[nH]ccc34)ccc21 (configuration not stated),28.3%
21,COC(C(=O)[C@@H](O)[C@@H](C)O)[C@@H]1Cc2cc3cc(O[C@H]4C[C@@H](O[C@H]5C[C@@H](O)[C@H](O)C(C)O5)[C@H](O)C(C)O4)c(C)c(O)c3c(O)c2C(=O)[C@H]1O[C@H]1C[C@@H](O[C@H]2C[C@@H](O[C@H]3C[C@@H](O)[C@H](OC)C(C)O3)[C@@H](O)C(C)O2)[C@H](O)C(C)O1 (some centres not stated),3.24% (active)
22,CCNc1cc(-c2cccc(OC(F)(F)F)c2)nc2ccc(N3CCCC3)cc12,10.3%
23,CCNc1nc(-c2ccc(Cl)c(OC)c2)c(-c2ccnc(NCCCNS(=O)(=O)c3ccc(Cl)cc3)n2)s1,44.9%
24,Cc1nc2c(=O)[nH]c(SCC(=O)Nc3cccc(F)c3)nc2[nH]c1=O,106%
25,Cc1ccc(-c2nc3nc(-c4ccc(F)cc4)nc(N4CCNCC4)c3o2)cc1,27.2%
26,O=C(/C=C(/C=C/c1cccc2[nH]ccc12)OB(F)F)/C=C/c1cccc2[nH]ccc12,-30.9% (active)
27,Oc1c(Cl)cc(Cl)c2ccc(Cn3cc(-c4cc(C(F)(F)F)cc(C(F)(F)F)c4)nn3)nc12,95.5%
28,CC[C@@H](C(=O)[C@@H](C)[C@@H](O)[C@H](C)[C@@H]1O[C@@H]([C@@H](CC)C(=O)NCCc2ccc(F)cc2)CC[C@@H]1C)C1O[C@]2(C=CC(=O)[C@]3(CC[C@@](C)([C@H]4CC[C@](O)(CC)[C@H](C)O4)O3)O2)[C@H](C)C[C@@H]1C (some centres not stated),20.3%
